Assay [1] deals with 6-phosphogluconate dehydrogenase, decarboxylating (Homo sapiens) (UniProt P52209). Nature of the assay: inhibition of human phosphogluconate dehydrogenase – biochemical, recombinant enzyme, NADPH absorbance, primary screen (AID 1159550). The following applies: recombinant 6PGD, NADPH absorbance 341 nm; at 10 µM; stronger effect = higher value.
Assay [2] can be described thus: EMT-state selective cytotoxicity in co-culture – imaging, PC-3E GFP, TEM4-18 mCherry, primary screen (AID 1345086;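 active = compounds killing one labelled cell type while sparing the other, by normalised counts and ratio limits, not self-fluorescent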;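 as to all read-outs here: cells exposed to compound for 72 h before imaging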;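 as to red/green cell ratio (normalised): normalised mesenchymal count divided by normalised epithelial count so high means epithelial killing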). Conditions: PC-3E GFP / TEM4-18 mCherry co-culture, imaging cell counts, at 1 µM; for red/green cell ratio (normalised): actives lie on both sides, counts scaled to control wells, 1 = unselective.
For assay [3], the target named is Mitogen-activated protein kinase 7 (Homo sapiens) (UniProt Q13164). As to the kind of experiment: Gal4-ERK5 driven luciferase induction – cell-based, HTS, primary screen (AID 1508626;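 active = luciferase signal above three times the same-plate solvent-only control wells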;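 also: luciferase driven by Gal4-ERK5 fusion binding five Gal4 sites before minimal TATA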). The following applies: HeLa Gal4-ERK5 transactivation, 18 h, at 5 µM, stronger effect = higher value.
Sequence of Mitogen-activated protein kinase 7 (Homo sapiens) (Q13164 whole entry, looked up, the tested form may be a part): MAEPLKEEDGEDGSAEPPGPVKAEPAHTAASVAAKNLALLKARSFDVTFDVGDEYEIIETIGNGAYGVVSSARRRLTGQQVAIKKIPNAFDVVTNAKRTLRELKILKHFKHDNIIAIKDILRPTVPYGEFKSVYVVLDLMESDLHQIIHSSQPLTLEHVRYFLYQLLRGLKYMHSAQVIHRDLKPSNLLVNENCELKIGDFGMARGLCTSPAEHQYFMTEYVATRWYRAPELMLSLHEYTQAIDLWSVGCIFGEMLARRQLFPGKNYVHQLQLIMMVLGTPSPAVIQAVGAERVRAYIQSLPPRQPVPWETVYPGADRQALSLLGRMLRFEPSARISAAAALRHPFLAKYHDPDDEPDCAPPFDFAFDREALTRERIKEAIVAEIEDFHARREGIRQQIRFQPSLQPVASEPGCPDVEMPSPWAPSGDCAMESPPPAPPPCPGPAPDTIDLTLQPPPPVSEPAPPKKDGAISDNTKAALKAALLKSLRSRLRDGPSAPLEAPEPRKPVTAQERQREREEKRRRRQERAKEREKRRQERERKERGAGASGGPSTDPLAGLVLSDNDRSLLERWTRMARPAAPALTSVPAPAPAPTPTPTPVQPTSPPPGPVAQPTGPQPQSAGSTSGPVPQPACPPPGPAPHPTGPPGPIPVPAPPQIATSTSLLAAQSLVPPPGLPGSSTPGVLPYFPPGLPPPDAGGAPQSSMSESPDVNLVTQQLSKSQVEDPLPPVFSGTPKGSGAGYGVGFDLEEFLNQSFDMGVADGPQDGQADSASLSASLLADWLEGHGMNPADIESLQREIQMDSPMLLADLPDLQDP
Where [4] appears, read: measured here: epithelial PC-3E GFP cell survival.
Setting [5] is: measured here: mesenchymal TEM4-18 mCherry cell survival.

Activity calls are given as the source filed them.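 The calls were made as follows, unless noted: active = at least 20% inhibition of 6-phosphogluconate dehydrogenase activity; inactive = the rest.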

Sequence of 6-phosphogluconate dehydrogenase, decarboxylating (Homo sapiens) (P52209 whole entry, looked up): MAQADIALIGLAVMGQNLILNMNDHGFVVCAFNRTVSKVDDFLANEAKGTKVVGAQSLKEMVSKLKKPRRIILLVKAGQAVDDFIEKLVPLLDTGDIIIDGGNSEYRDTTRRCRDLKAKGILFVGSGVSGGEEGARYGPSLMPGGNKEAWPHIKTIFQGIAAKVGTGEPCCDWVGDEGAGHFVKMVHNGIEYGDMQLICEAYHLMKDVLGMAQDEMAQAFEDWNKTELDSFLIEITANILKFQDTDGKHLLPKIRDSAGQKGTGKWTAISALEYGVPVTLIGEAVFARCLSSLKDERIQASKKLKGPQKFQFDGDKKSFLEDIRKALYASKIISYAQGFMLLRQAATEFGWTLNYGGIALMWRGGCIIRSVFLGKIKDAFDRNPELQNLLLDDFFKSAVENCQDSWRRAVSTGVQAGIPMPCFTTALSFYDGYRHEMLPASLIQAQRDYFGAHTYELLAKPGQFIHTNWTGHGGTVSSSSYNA

As for `CC1=CC(=O)C(C(C)C)=CC1=O`, the inhibition in assay [1] was -9.74% (inactive). In addition, the red/green cell ratio (normalised) in assay [2] is 0.97 (inactive). The normalised cell number in assay [2] (setting [4]) came out at 0.99; in assay [2] (setting [5]) it was 0.96. Besides, the luciferase signal in assay [3] was 24 AU (inactive).

In the case of `Cc1ccc2c(c1)CC[C@H]1CC(=O)CC[C@]21C`, the inhibition in assay [1] is -2.97% (inactive). In assay [2], the red/green cell ratio (normalised) was 1.02 (inactive). The results for the normalised cell number in assay [2] (setting [4]) and in assay [2] (setting [5]) were 1.12 and 1.14, respectively. Moreover, the luciferase signal in assay [3] is 16 AU (inactive).

With `COc1c(-c2coc3cc4c(cc3c2=O)CC(O)C(C)(C)O4)ccc2c1C=CC(C)(C)O2` (stereo not given), the inhibition in assay [1] was -4.11% (inactive). Besides, the red/green cell ratio (normalised) in assay [2] was 0.82 (inactive). In addition, the figures for the normalised cell number in assay [2] (setting [4]) and in assay [2] (setting [5]) were 1.08 and 0.88, respectively. In assay [3], the luciferase signal was 24 AU (inactive).

As for `CCOC(=O)c1c(C)cc(O)c(C=O)c1O`, the inhibition in assay [1] is -5.47% (inactive). Further, the red/green cell ratio (normalised) in assay [2] is 0.95 (inactive). Besides, the values for the normalised cell number in assay [2] (setting [4]) and in assay [2] (setting [5]) were 0.99 and 0.94, respectively. Also, the luciferase signal in assay [3] was 56 AU (inactive).

On to `COc1ccc2c(c1)OCC(Cc1ccc(OC)c(O)c1)C2=O` (stereo not given), for which the inhibition in assay [1] is 13.3% (inactive). The red/green cell ratio (normalised) in assay [2] is 0.88 (inactive). In addition, the values for the normalised cell number in assay [2] (setting [4]) and in assay [2] (setting [5]) were 0.74 and 0.65, respectively. Besides, the luciferase signal in assay [3] was 52 AU (inactive).

Take `COc1ccc2c(c1)OC1(O)COc3cc(OC)c(OC)cc3C1=C2` (stereo not given): the inhibition in assay [1] was -7.74% (inactive). The red/green cell ratio (normalised) in assay [2] was 1.07 (inactive). Also, the normalised cell number stood at 1.01 in assay [2] (setting [4]) and 1.09 in assay [2] (setting [5]). In addition, in assay [3], the luciferase signal is 108 AU (inactive).

Take `COc1cc(C)c(C(=O)Oc2cc(C)c(C(=O)O)c(O)c2C)c(OC)c1C`: the inhibition in assay [1] is 17.4% (inactive). Moreover, in assay [2], the red/green cell ratio (normalised) was 1.11 (inactive). The normalised cell number in assay [2] (setting [4]) was determined as 0.88; in assay [2] (setting [5]) it was 0.98. For the same compound, the luciferase signal in assay [3] was 92 AU (inactive).

For `O=C(O)c1cccc(O)c1O`, the inhibition in assay [1] was 4.23% (inactive). Also, the red/green cell ratio (normalised) in assay [2] was 0.96 (inactive). Moreover, the values for the normalised cell number in assay [2] (setting [4]) and in assay [2] (setting [5]) were 1.23 and 1.19, respectively. The luciferase signal in assay [3] was 20 AU (inactive).

With `CCC(C)C(NC)C(=O)O` (stereo not given), the inhibition in assay [1] was -6.91% (inactive). The red/green cell ratio (normalised) in assay [2] was 1.02 (inactive). Moreover, the normalised cell number in assay [2] (setting [4]) stood at 1.08; in assay [2] (setting [5]), 1.11. Moreover, in assay [3], the luciferase signal is 68 AU (inactive).

For the compound `CCOc1cccc(C(=O)c2ccc(O)c(O)c2O)c1`, in assay [1], the inhibition was 11.3% (inactive). In addition, the red/green cell ratio (normalised) in assay [2] is 0.95 (inactive). Besides, the values for the normalised cell number in assay [2] (setting [4]) and in assay [2] (setting [5]) were 1.01 and 0.96, respectively. Moreover, in assay [3], the luciferase signal is 116 AU (inactive).

In the case of `COc1ccc2c(C)cc(=O)oc2c1`, the inhibition in assay [1] was 13.6% (inactive). In addition, the red/green cell ratio (normalised) in assay [2] is 1.03 (inactive). For the same compound, the normalised cell number in assay [2] (setting [4]) was determined as 1.13; in assay [2] (setting [5]), 1.16. Besides, the luciferase signal in assay [3] is 60 AU (inactive).

Regarding `COc1c2ccccc2nc2occc12`, the inhibition in assay [1] is 7.87% (inactive). In addition, the red/green cell ratio (normalised) in assay [2] is 1.02 (inactive). Further, the normalised cell number in assay [2] (setting [4]) was determined as 1.03; in assay [2] (setting [5]) it was 1.05. Besides, the luciferase signal in assay [3] is 40 AU (inactive).

For the compound `C=CC(C1=CC(=O)C(OC)=CC1=O)c1ccc(O)cc1` (stereo not given), the inhibition in assay [1] is 1.39% (inactive). Further, the red/green cell ratio (normalised) in assay [2] is 0.91 (inactive). Besides, the normalised cell number in assay [2] (setting [4]) turned out to be 1.05; in assay [2] (setting [5]), 0.95. The luciferase signal in assay [3] is 136 AU (inactive).

In the case of `COc1cc(O)c(C)c(O)c1`, the inhibition in assay [1] is 5.9% (inactive). Further, the red/green cell ratio (normalised) in assay [2] is 0.94 (inactive). Further, the results for the normalised cell number in assay [2] (setting [4]) and in assay [2] (setting [5]) were 1.19 and 1.12, respectively. Also, in assay [3], the luciferase signal is 48 AU (inactive).

For the compound `COc1ccc2c(=O)c(CC(=O)O)coc2c1`, the inhibition in assay [1] is -1.05% (inactive). Also, the red/green cell ratio (normalised) in assay [2] is 0.91 (inactive). Besides, the normalised cell number in assay [2] (setting [4]) turned out to be 0.98; in assay [2] (setting [5]), 0.89. The luciferase signal in assay [3] was 60 AU (inactive).

Take `COc1cc(-c2coc3cc(O[C@@H]4O[C@H](CO)[C@@H](O)[C@H](O)[C@H]4O)c(OC)c(O)c3c2=O)cc(O)c1OC`: the inhibition in assay [1] is -0.763% (inactive). In addition, the red/green cell ratio (normalised) in assay [2] is 0.96 (inactive). Also, the normalised cell number amounted to 0.99 in assay [2] (setting [4]) and 0.95 in assay [2] (setting [5]). For the same compound, in assay [3], the luciferase signal was 68 AU (inactive).

As for `C=CC1=C(C)/C(=C/c2[nH]c(Cc3[nH]c(/C=C4\NC(=O)C(C)=C4C=C)c(C)c3CCC(=O)O)c(CCC(=O)O)c2C)NC1=O`, in assay [1], the inhibition is 2.22% (inactive). Moreover, the red/green cell ratio (normalised) in assay [2] is 0.85 (inactive). In addition, the normalised cell number turned out to be 1.14 in assay [2] (setting [4]) and 0.97 in assay [2] (setting [5]). Further, in assay [3], the luciferase signal was 60 AU (inactive).

Turning to `c1ccc2c(c1)CN1CCCC1=N2`, the inhibition in assay [1] is -1.15% (inactive). The red/green cell ratio (normalised) in assay [2] is 1.13 (inactive). The normalised cell number in assay [2] (setting [4]) was found to be 0.94; in assay [2] (setting [5]) it was 1.06. For the same compound, the luciferase signal in assay [3] is 52 AU (inactive).

Turning to `CC(C)=CCc1c(O)cc2oc(C)cc(=O)c2c1O`, the inhibition in assay [1] was 8.51% (inactive). Moreover, in assay [2], the red/green cell ratio (normalised) is 0.93 (inactive). Besides, the figures for the normalised cell number in assay [2] (setting [4]) and in assay [2] (setting [5]) were 1.18 and 1.1, respectively. In addition, in assay [3], the luciferase signal is 52 AU (inactive).

As to `COc1cc(O)cc(OC)c1OC`, in assay [1], the inhibition is -0.756% (inactive). Moreover, the red/green cell ratio (normalised) in assay [2] was 1.04 (inactive). The normalised cell number in assay [2] (setting [4]) turned out to be 1.01; in assay [2] (setting [5]), 1.04. In addition, the luciferase signal in assay [3] was 20 AU (inactive).

As for `CC1=CC2C(CC1=O)C(C)=CCC2C(C)C` (stereo not given), the inhibition in assay [1] is 2.64% (inactive). Further, the red/green cell ratio (normalised) in assay [2] was 1.21 (inactive). The normalised cell number in assay [2] (setting [4]) stood at 1.06; in assay [2] (setting [5]), 1.28. Moreover, the luciferase signal in assay [3] was 24 AU (inactive).

On to `CC(=O)Oc1ccc2c(c1OC(C)=O)OCC1(O)Cc3c(cc(OC(C)=O)c(OC(C)=O)c3OC(C)=O)C21` (stereo not given), for which, in assay [1], the inhibition was 18.4% (inactive). The red/green cell ratio (normalised) in assay [2] was 0.84 (inactive). Also, the normalised cell number in assay [2] (setting [4]) turned out to be 1.08; in assay [2] (setting [5]) it was 0.91. In assay [3], the luciferase signal is 44 AU (inactive).

For `COc1ccc(-c2coc3cc(O)ccc3c2=O)c(O)c1O`, the inhibition in assay [1] is 9.58% (inactive). The red/green cell ratio (normalised) in assay [2] was 0.97 (inactive). Further, the results for the normalised cell number in assay [2] (setting [4]) and in assay [2] (setting [5]) were 0.83 and 0.8, respectively. In addition, in assay [3], the luciferase signal is 16 AU (inactive).

As to `COc1ccc2c(c1)OCC(Cc1ccc(OC)c(OC)c1)C2=O` (stereo not given), in assay [1], the inhibition is 8.36% (inactive). Moreover, in assay [2], the red/green cell ratio (normalised) is 0.98 (inactive). The figures for the normalised cell number in assay [2] (setting [4]) and in assay [2] (setting [5]) were 0.85 and 0.84, respectively. Moreover, the luciferase signal in assay [3] is 56 AU (inactive).

With `CCOc1ccc(C(=O)c2ccc(OC)c(O)c2O)cc1`, the inhibition in assay [1] was -3.36% (inactive). For the same compound, the red/green cell ratio (normalised) in assay [2] is 0.9 (inactive). The normalised cell number in assay [2] (setting [4]) came out at 0.9; in assay [2] (setting [5]), 0.81. The luciferase signal in assay [3] was 68 AU (inactive).

`COc1ccc2c(c1)OC/C(=C\c1ccc(OC)c(O)c1)C2=O`: in assay [1], the inhibition was -46% (inactive). For the same compound, the red/green cell ratio (normalised) in assay [2] was 0.99 (inactive). Besides, the normalised cell number in assay [2] (setting [4]) and in assay [2] (setting [5]) was 0.74 each time. Moreover, the luciferase signal in assay [3] is 88 AU (inactive).

For `COC1(C)CCC2OC2(C)CCC2C1CC2(C)C` (stereo not given), in assay [1], the inhibition is 10.7% (inactive). In assay [2], the red/green cell ratio (normalised) was 1.21 (inactive). The normalised cell number was 0.76 in assay [2] (setting [4]) and 0.91 in assay [2] (setting [5]). Also, in assay [3], the luciferase signal was 80 AU (inactive).

For the origin of these results see PubChem BioAssay.
